Results from PubChem BioAssay (NCI).
This is part of a sample that, as a whole, favours compounds with a hit. Of some 79,000 tested, about 15% had one in any assay. Calls of active or inactive are those of the source. Rule as the data show it: active = growth inhibition above about 70%; inactive = the rest.

Columns and labels:
[1] = NCI Yeast Anticancer Drug Screen. Data for the rad52 strain (AID 147);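 also: 0% = growth of vehicle-treated control cultures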; conditions: S. cerevisiae rad52 mutant growth inhibition, active compounds read high
Outline: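 Genetically altered yeast (DNA damage repair defect) treated with compound; inhibition calculated relative to vehicle.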

[2] = NCI Yeast Anticancer Drug Screen. Data for the wt1 strain (AID 149);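 also: 0% = growth of vehicle-treated wt1 cultures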; conditions: S. cerevisiae wt1 strain (SPY 50644) growth inhibition, active compounds read high
Outline: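 Yeast wt1 strain exposed to compounds; growth inhibition measured relative to vehicle-treated controls.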

[3] = NCI Yeast Anticancer Drug Screen. Data for the rad50EPP+ strain (AID 151);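 also: 0% = growth of vehicle-treated control cultures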; conditions: S. cerevisiae rad50 mutant strain, active compounds read high
Outline: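 Strain rad50EPP+; compound exposure; % growth inhibition vs vehicle.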

[4] = NCI Yeast Anticancer Drug Screen. Data for the mgt1 strain (AID 153); conditions: S. cerevisiae mgt1 mutant growth inhibition, active compounds read high
Outline: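 Read-out: yeast growth inhibition vs vehicle control. Strain mgt1, drawn from a panel altered in DNA damage repair or cell cycle control.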

[5] = NCI Yeast Anticancer Drug Screen. Data for the rad50 strain (AID 155);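 also: 0% = growth of vehicle-only cultures of the same strain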; conditions: S. cerevisiae rad50 strain growth inhibition, active compounds read high
Outline: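 Yeast carrying a defined DNA repair defect were exposed to test compounds, and growth was compared with vehicle-treated controls to give percent inhibition.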

[6] = NCI Yeast Anticancer Drug Screen. Data for the mec2-1 strain (AID 157); conditions: S. cerevisiae mec2-1 strain, active compounds read high
Outline: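 Cells of the genetically defined mec2-1 yeast strain are incubated with test compound. Inhibition of growth is calculated against vehicle-treated controls.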

[7] = NCI Yeast Anticancer Drug Screen. Data for the rad14 strain (AID 159);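 also: 0% = growth of vehicle-treated control cultures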; conditions: S. cerevisiae rad14 strain growth inhibition, active compounds read high
Outline: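 Yeast cells carrying a defined DNA-repair defect were exposed to compounds, and growth inhibition was calculated relative to vehicle-treated control cultures.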

[8] = NCI Yeast Anticancer Drug Screen. Data for the sgs1 mgt1 strain (AID 161);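 also: 0% = growth of cultures given vehicle only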; conditions: S. cerevisiae sgs1 mgt1 strain, active compounds read high
Outline: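 Mutant yeast exposed to compound; growth scored against vehicle-only wells.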

[9] = NCI Yeast Anticancer Drug Screen. Data for the cln2 rad14 strain (AID 165);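 also: 0% = growth equal to vehicle treated cultures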; conditions: S. cerevisiae cln2 rad14 strain, active compounds read high
Outline: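 The screen exposed genetically defined yeast (cln2 rad14) to test compounds and scored growth inhibition relative to vehicle-treated controls.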

[10] = NCI Yeast Anticancer Drug Screen. Data for the bub3 strain (AID 167); conditions: S. cerevisiae bub3 mutant strain, active compounds read high
Outline: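 Compounds were applied to a genetically altered yeast strain carrying a cell-cycle control defect. Growth inhibition was scored against vehicle-treated controls.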

[11] = NCI Yeast Anticancer Drug Screen. Data for the wt2 strain (AID 169);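 also: 0% = growth of vehicle-treated yeast cultures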; conditions: S. cerevisiae wt2 strain growth inhibition, active compounds read high
Outline: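 Steps: yeast strain treated with compound; growth recorded; inhibition calculated relative to cultures given vehicle alone.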

[12] = NCI Yeast Anticancer Drug Screen. Data for the mlh1 strain (AID 171);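 also: 0% = growth of vehicle-treated control cultures of the same strain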; conditions: S. cerevisiae mlh1 strain growth inhibition, active compounds read high
Outline: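 Yeast screen: mutant strain plus compound, growth scored against vehicle control wells.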

[13] = NCI Yeast Anticancer Drug Screen. Data for the sgs1 strain (AID 173);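 also: 0% = growth of vehicle-only control cultures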; conditions: S. cerevisiae sgs1 mutant, active compounds read high
Outline: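 Inhibition of yeast growth served as the measure. The mutant strain was treated with each compound, and growth was normalised to cultures receiving vehicle alone.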

[14] = NCI Yeast Anticancer Drug Screen. Data for the mlh1 rad18 strain (AID 175); conditions: S. cerevisiae mlh1 rad18 strain growth inhibition, active compounds read high
Outline: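 Compound-treated yeast growth, normalised to vehicle controls. Strain bears defined DNA repair mutations.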

[15] = NCI Yeast Anticancer Drug Screen. Data for the rad18 strain (AID 177); conditions: S. cerevisiae rad18 mutant growth inhibition, active compounds read high
Outline: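 Inhibition values reflect reduced yeast growth compared with vehicle-treated controls, using a strain engineered with a DNA damage repair defect.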

[16] = NCI Yeast Anticancer Drug Screen. Data for the CLN2oe strain (AID 163);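 also: 0% = growth of vehicle-only control cultures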; conditions: S. cerevisiae CLN2oe strain, active compounds read high
Outline: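 Strain altered in cell-cycle control, incubated with compound; growth compared to solvent-treated controls.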

[17] = at 5.0 µM (retest, dose inferred, filed as 0.5)
[18] = at 50.0 µM (retest, dose inferred, filed as 5.0)

Measured: growth inhibition

CO[C@H](/C(C)=C/C=C/C(C)=C/c1coc(C)n1)[C@H](C)[C@H]1C[C@@H](O)[C@@]2(C)O[C@H]2/C=C/[C@@H](C)[C@@H]2C[C@@H](CC(=O)O2)C[C@H]2O[C@@H]2C(=O)O1
inactive: [1]; at 1.2 µM 6% | [1]; at 3.7 µM -2% | [1]; at 11.0 µM 14% | [1]; at 33.0 µM 17% | [2]; at 1.2 µM 7% | [2]; at 3.7 µM -2% | [2]; at 11.0 µM 2% | [2]; at 33.0 µM 15% | [3]; at 1.2 µM -17% | [3]; at 3.7 µM -9% | [3]; at 11.0 µM -21% | [3]; at 33.0 µM -8% | [3]; at 100.0 µM -23% | [4]; at 1.2 µM -4% | [4]; at 3.7 µM -14% | [4]; at 11.0 µM -6% | [4]; at 33.0 µM 24% | [5]; at 1.2 µM -6% | [5]; at 3.7 µM -15% | [5]; [17] -9% | [5]; at 11.0 µM -26% | [5]; at 33.0 µM 4% | [5]; at 50.0 µM 39.1% | [6]; at 1.2 µM -9% | [6]; at 3.7 µM -5% | [6]; [17] -9% | [6]; at 11.0 µM -16% | [6]; at 33.0 µM 16% | [6]; at 50.0 µM 49.2% | [7]; at 1.2 µM -28% | [7]; at 3.7 µM -17% | [7]; at 11.0 µM -8% | [7]; at 33.0 µM -8% | [8]; [17] 15% | [8]; at 50.0 µM 20.6% | [9]; [17] 8% | [9]; [18] 54% | [9]; at 50.0 µM 19.4% | [10]; at 1.2 µM -19% | [10]; at 3.7 µM -10% | [10]; [17] 37% | [10]; at 11.0 µM 9% | [11]; at 1.2 µM -12% | [11]; at 3.7 µM -4% | [11]; at 11.0 µM -6% | [12]; at 1.2 µM 10% | [12]; at 3.7 µM 7% | [12]; at 11.0 µM 11% | [12]; at 33.0 µM 44% | [13]; at 1.2 µM 1% | [13]; at 3.7 µM 2% | [13]; at 11.0 µM -6% | [13]; at 33.0 µM 8% | [14]; [17] -9% | [14]; at 50.0 µM 33.4% | [15]; at 1.2 µM 0% | [15]; at 3.7 µM -12% | [15]; at 11.0 µM -14% | [15]; at 33.0 µM 6%
active: [1]; at 100.0 µM 93% | [2]; at 100.0 µM 93% | [4]; at 100.0 µM 94% | [5]; [18] 89% | [5]; at 100.0 µM 93% | [6]; [18] 93% | [6]; at 100.0 µM 93% | [7]; at 100.0 µM 91% | [8]; [18] 91% | [10]; at 33.0 µM 89% | [10]; [18] 95% | [10]; at 50.0 µM 83.3% | [10]; at 100.0 µM 96% | [11]; at 33.0 µM 81% | [11]; at 100.0 µM 92% | [12]; at 100.0 µM 94% | [13]; at 100.0 µM 91% | [14]; [18] 89% | [15]; at 100.0 µM 92%

O=C1C2CC(Cl)C(SSC3CC4C(=O)N(SC(Cl)(Cl)C(Cl)Cl)C(=O)C4CC3Cl)CC2C(=O)N1SC(Cl)(Cl)C(Cl)Cl (stereo not drawn)
active: [1]; at 1.2 µM 71% | [1]; at 3.7 µM 91% | [1]; at 11.0 µM 96% | [1]; at 33.0 µM 95% | [1]; at 100.0 µM 89% | [2]; at 3.7 µM 83% | [2]; at 11.0 µM 97% | [2]; at 33.0 µM 96% | [2]; at 100.0 µM 93% | [3]; at 1.2 µM 75% | [3]; at 3.7 µM 97% | [3]; at 11.0 µM 98% | [3]; at 33.0 µM 97% | [3]; at 100.0 µM 93% | [4]; at 3.7 µM 98% | [4]; at 11.0 µM 99% | [4]; at 33.0 µM 97% | [4]; at 100.0 µM 92% | [5]; at 3.7 µM 92% | [5]; [17] 98% | [5]; at 11.0 µM 97% | [5]; at 33.0 µM 96% | [5]; [18] 95% | [5]; at 50.0 µM 90.3% | [5]; at 100.0 µM 90% | [6]; at 3.7 µM 91% | [6]; [17] 100% | [6]; at 11.0 µM 99% | [6]; at 33.0 µM 98% | [6]; [18] 98% | [6]; at 50.0 µM 90.4% | [6]; at 100.0 µM 94% | [7]; at 1.2 µM 83% | [7]; at 3.7 µM 96% | [7]; at 11.0 µM 97% | [7]; at 33.0 µM 96% | [7]; at 100.0 µM 90% | [8]; [18] 95% | [8]; at 50.0 µM 89.5% | [16]; at 3.7 µM 96% | [16]; at 11.0 µM 98% | [16]; at 33.0 µM 97% | [16]; at 100.0 µM 90% | [9]; at 50.0 µM 84.9% | [10]; at 1.2 µM 80% | [10]; at 3.7 µM 99% | [10]; at 11.0 µM 99% | [10]; at 33.0 µM 96% | [10]; [18] 98% | [10]; at 50.0 µM 92.8% | [10]; at 100.0 µM 90% | [11]; at 3.7 µM 95% | [11]; at 11.0 µM 98% | [11]; at 33.0 µM 97% | [11]; at 100.0 µM 90% | [12]; at 3.7 µM 97% | [12]; at 11.0 µM 98% | [12]; at 33.0 µM 97% | [12]; at 100.0 µM 93% | [13]; at 1.2 µM 80% | [13]; at 3.7 µM 98% | [13]; at 11.0 µM 97% | [13]; at 33.0 µM 96% | [13]; at 100.0 µM 87% | [15]; at 1.2 µM 96% | [15]; at 3.7 µM 97% | [15]; at 11.0 µM 97% | [15]; at 33.0 µM 97% | [15]; at 100.0 µM 89%
inactive: [2]; at 1.2 µM 14% | [4]; at 1.2 µM 68% | [5]; at 1.2 µM 49% | [6]; at 1.2 µM 37% | [8]; [17] -9% | [16]; at 1.2 µM 40% | [9]; [17] -20% | [9]; [18] -57% | [10]; [17] -6% | [11]; at 1.2 µM 17% | [12]; at 1.2 µM 64%
